In all, about 39,000 compounds went through this assay and about 1,500 (3.8%) were called active. Many of the other results were omitted from the sample, so actives are more common in it than they were.
Test system: HSkMC (human skeletal muscle cells)
Assay: cytotoxicity call (relative viability < 0.9)
Conditions: 10 µM

Compound | cytotoxicity call
C[C@@H]1CN([C@H](C)CO)C(=O)c2cc(NC(=O)NC3CCCCC3)ccc2O[C@@H](C)CCCCO[C@H]1CN(C)S(=O)(=O)c1cccs1 | inactive
C[C@H]1CN([C@@H](C)CO)C(=O)c2cccc(NC(=O)Nc3ccccc3)c2O[C@H]1CN(C)Cc1ccc(-c2ccccc2)cc1 | inactive
CCc1nc2ccc(C(=O)NCc3ccc4c(c3)OCO4)cn2c1N(CC)Cc1cccc(Br)c1 | inactive
C[C@H]1CN([C@@H](C)CO)C(=O)c2cc(NS(=O)(=O)c3ccc(Cl)cc3)ccc2O[C@H]1CN(C)C(=O)Nc1cccc2ccccc12 | inactive
Cc1ccc(S(=O)(=O)Nc2ccc3c(c2)CC(=O)N([C@@H](C)CO)C[C@@H](C)[C@H](CN(C)C(=O)NC(C)C)O3)cc1 | inactive
C#CC1(O)CCC2C3CCC4=CCCCC4C3C(=C)CC21CC (stereo not given) | inactive
C[C@H]1CN([C@@H](C)CO)C(=O)c2cc(NS(=O)(=O)c3cn(C)cn3)ccc2O[C@@H]1CN(C)Cc1ccc(C(=O)O)cc1 | inactive
C[C@@H]1CN([C@@H](C)CO)C(=O)c2cc(NS(=O)(=O)c3ccc(Cl)cc3)ccc2O[C@@H]1CN(C)Cc1ccc(Cl)c(Cl)c1 | active
COc1ccc(COC[C@]23NC(=S)N(C(=O)c4ccccc4)[C@H](c4ccccc4O2)[C@H]3CO[Si](C)(C)C(C)(C)C)cc1 | inactive
COc1ccccc1S(=O)(=O)N(C)C[C@@H]1OCc2cn(nn2)CCCC(=O)N([C@@H](C)CO)C[C@@H]1C | inactive
C[C@@H]1CCCCO[C@@H](CN(C)C(=O)Cc2ccccc2)[C@@H](C)CN([C@@H](C)CO)C(=O)c2cc(NS(=O)(=O)c3ccc(Cl)cc3)ccc2O1 | inactive
CC(C)(C)CC(C)(C)c1cc(Cc2cc(C(C)(C)CC(C)(C)C)cc(-n3nc4ccccc4n3)c2O)c(O)c(-n2nc3ccccc3n2)c1 [listing 2 of 2 here] | inactive
CC(C)NC(=O)Nc1ccc2c(c1)C(=O)N([C@@H](C)CO)C[C@@H](C)[C@H](CN(C)Cc1ccc3c(c1)OCO3)O2 | inactive
C[C@H]1CN([C@@H](C)CO)C(=O)CCCn2nncc2CO[C@H]1CN(C)S(=O)(=O)c1cn(C)cn1 | inactive
C[C@H](CO)N1C[C@H](C)[C@H](CN(C)C(=O)Nc2cccc3ccccc23)Oc2ccc(NC(=O)Cc3cn(C)c4ccccc34)cc2C1=O | inactive
COc1ccc(CN(C)C[C@@H]2Oc3ccc(NC(=O)Nc4ccc(C(F)(F)F)cc4)cc3CC(=O)N([C@H](C)CO)C[C@@H]2C)cc1 | active
Cc1noc(C)c1NC(=O)Nc1ccc2c(c1)C(=O)N([C@H](C)CO)C[C@@H](C)[C@H](CN(C)C(=O)Nc1ccc(C(F)(F)F)cc1)O2 | inactive
C[C@@H]1CN([C@@H](C)CO)C(=O)c2cc(NC(=O)Cc3ccccc3)ccc2O[C@@H]1CN(C)Cc1ccc(Oc2ccccc2)cc1 | active
C[C@@H]1CN([C@H](C)CO)C(=O)CCCn2nncc2CO[C@H]1CN(C)C(=O)Nc1cccc(C(F)(F)F)c1 | inactive
O=C1CSC(=S)N1 | inactive
C[C@H](CO)N1C[C@H](C)[C@@H](CN(C)CC2CC2)OCCCC[C@H](C)Oc2ccc(NC(=O)Cc3ccccc3)cc2C1=O | inactive
C[C@@H]1CN([C@H](C)CO)C(=O)c2cc(NC(=O)Nc3ccc(F)cc3)ccc2O[C@@H](C)CCCCO[C@H]1CN(C)Cc1ccccc1 | active
CCCC#Cc1cnc2c(c1)C(=O)N([C@H](C)CO)C[C@H](C)[C@@H](CN(C)C(=O)c1ccc3c(c1)OCO3)O2 | inactive

Compound | cytotoxicity call
C[C@@H]1CN([C@H](C)CO)C(=O)c2cc(NC(=O)Nc3ccc(C(F)(F)F)cc3)ccc2O[C@@H]1CN(C)Cc1ccc(Oc2ccccc2)cc1 | active
Cc1noc(C)c1S(=O)(=O)Nc1cccc2c1O[C@@H](CN(C)Cc1ccc3c(c1)OCO3)[C@@H](C)CN([C@@H](C)CO)C2=O | inactive
COCCOC(=O)N1C(=O)[C@@]2(c3cc(C#Cc4ccc(OC)cc4)ccc31)[C@H](c1ccc(OCCO)cc1)N1[C@H](c3ccccc3)[C@H](c3ccccc3)OC(=O)[C@H]1[C@@H]2C(N)=O | inactive
CC[C@@]1(O)C[C@H](O[C@H]2C[C@H](N(C)C)[C@H](O[C@H]3C[C@H](O)[C@H](O[C@H]4CCC(=O)[C@H](C)O4)[C@H](C)O3)[C@H](C)O2)c2c(cc3c(c2O)C(=O)c2c(O)cccc2C3=O)[C@H]1C(=O)OC | active
C[C@H]1CN([C@@H](C)CO)C(=O)Cc2cc(NC(=O)CCCN(C)C)ccc2O[C@@H]1CN(C)C(=O)Nc1ccc2c(c1)OCO2 | inactive
Cc1noc(C)c1S(=O)(=O)Nc1ccc2c(c1)CC(=O)N([C@@H](C)CO)C[C@@H](C)[C@@H](CN(C)S(=O)(=O)c1cccs1)O2 | inactive
C[C@H]1CN([C@@H](C)CO)C(=O)Cc2cc(NC(=O)CCCCCC(=O)Nc3ccccc3N)ccc2O[C@@H]1CN(C)Cc1ccc(Oc2ccccc2)cc1 | inactive
CC(C)(C)CC(C)(C)c1cc(Cc2cc(C(C)(C)CC(C)(C)C)cc(-n3nc4ccccc4n3)c2O)c(O)c(-n2nc3ccccc3n2)c1 [listing 1 of 2 here] | inactive
COc1ccc(C#Cc2ccc3c(c2)[C@]2(C(=O)N3)[C@H](C(=O)Nc3nc4ccccc4s3)[C@H]3C(=O)O[C@H](c4ccccc4)[C@H](c4ccccc4)N3[C@@H]2c2ccc(O)cc2)cc1 | inactive
Cc1ccc(S(=O)(=O)N(C)C[C@H]2Oc3ncc(C#CCC(C)C)cc3C(=O)N([C@@H](C)CO)C[C@H]2C)cc1 | inactive
C[C@@H]1CCCCO[C@@H](CN(C)Cc2ccc(Cl)c(Cl)c2)[C@H](C)CN([C@@H](C)CO)C(=O)c2cc(NC(=O)c3ccccc3)ccc2O1 | active
C[C@H](CO)N1C[C@H](C)[C@@H](CN(C)Cc2ccc(Oc3ccccc3)cc2)Oc2c(NC(=O)C3CC3)cccc2C1=O | inactive
C[C@@H]1CN([C@@H](C)CO)C(=O)c2cccc(NC(=O)Nc3ccc(C(F)(F)F)cc3)c2O[C@H]1CN(C)C(=O)Nc1cccc2ccccc12 | inactive
C[C@@H]1CCCCO[C@@H](CN(C)Cc2ccc(C(F)(F)F)cc2)[C@H](C)CN([C@@H](C)CO)C(=O)c2cc(NC(=O)CCC(F)(F)F)ccc2O1 | inactive
C[C@H]1CC=CC[C@@H](c2ccc3c(c2)OCO3)NC(=O)[C@H](Cc2ccccc2)N(C)C(=O)c2ccccc2O1 | inactive
COc1ccc(CN(C)C[C@H]2Oc3c(NC(=O)c4ccc(-c5nccs5)cc4)cccc3C(=O)N([C@H](C)CO)C[C@H]2C)cc1 | inactive
O=C(Nc1ccc(Cl)cc1C(=O)c1ccc(Cl)cc1)c1cc(Br)ccc1NS(=O)(=O)c1ccc(Cl)cc1 | inactive
Cc1ccc(S(=O)(=O)Nc2cccc3c2O[C@@H](CN(C)S(=O)(=O)c2cccs2)[C@@H](C)CN([C@H](C)CO)C3=O)cc1 | inactive
COc1ccc(S(=O)(=O)N(C)C[C@@H]2OCCCC[C@H](C)Oc3ccc(NS(=O)(=O)c4ccc(Cl)cc4)cc3C(=O)N([C@H](C)CO)C[C@@H]2C)cc1 | inactive
C[C@H](CO)N1C[C@H](C)[C@H](CN(C)Cc2ccc(C(F)(F)F)cc2)Oc2c(NC(=O)Nc3ccc(C(F)(F)F)cc3)cccc2C1=O | inactive
CCS(=O)(=O)Nc1ccc2c(c1)CC(=O)N2 | inactive
Nc1ccc2oc3c(c2c1)CCCC3 | inactive
COc1ccc(CN(C)C[C@@H]2OCCCC[C@@H](C)Oc3ccc(NC(=O)Nc4cccc5ccccc45)cc3C(=O)N([C@H](C)CO)C[C@H]2C)cc1 | active

Compound | cytotoxicity call
[N-]=[N+]=Nc1ccccc1[C@H]1OC(c2ccc(OCCCO)cc2)=N[C@@]1(CCS(=O)(=O)c1ccccc1)C(=O)N1CCCCC1 | inactive
COc1cccc(C(=O)Nc2ccc3c(c2)C(=O)N(C)[C@@H]2CC[C@H](CC(=O)NCCCN4CCOCC4)O[C@H]2CO3)c1 | inactive
CC(C)NC(=O)N(C)C[C@@H]1OCCCC[C@H](C)Oc2ccc(NC(=O)Nc3ccc(C(F)(F)F)cc3)cc2C(=O)N([C@H](C)CO)C[C@@H]1C | active
Cc1ccc(OCCn2c(CC(C)(C)C)nc3ccccc32)cc1 | inactive
C[C@H]1CCCCO[C@H](CN(C)Cc2ccc(C(F)(F)F)cc2)[C@@H](C)CN([C@@H](C)CO)C(=O)c2cc(NC(=O)C3CCCCC3)ccc2O1 | inactive
CCS(=O)(=O)N1CC[C@H]2[C@H](CC1)S(=O)(=O)CCN2C(=O)c1ccccc1 | inactive
Cn1cc(S(=O)(=O)N2CCN(c3ccc(F)cc3)CC2)c(=O)n(C)c1=O | inactive
C[C@@H]1CN([C@H](C)CO)C(=O)c2cc(NC(=O)Nc3ccc(C(F)(F)F)cc3)ccc2O[C@H]1CN(C)Cc1ccc(Cl)c(Cl)c1 | active
C[C@H]1CCCCO[C@H](CN(C)CC2CCCCC2)[C@@H](C)CN([C@@H](C)CO)C(=O)c2cc(NC(=O)Nc3ccc(F)cc3)ccc2O1 | inactive
Cc1ccc(S(=O)(=O)N(C)C[C@H]2Oc3ccc(NC(=O)Nc4ccc(C(F)(F)F)cc4)cc3CC(=O)N([C@H](C)CO)C[C@@H]2C)cc1 | active
CO[C@@H]1CN(C)C(=O)c2cc(NS(C)(=O)=O)ccc2OC[C@@H](C)N(C(=O)C2CCOCC2)C[C@@H]1C | inactive
C[C@@H]1CN([C@H](C)CO)C(=O)Cc2cc(NC(=O)Nc3ccc(C(F)(F)F)cc3)ccc2O[C@H]1CN(C)S(C)(=O)=O | inactive
C[C@@H]1CCCCO[C@H](CN(C)C(=O)Nc2ccc(F)cc2)[C@@H](C)CN([C@@H](C)CO)C(=O)c2cc(NC(=O)c3ccccc3)ccc2O1 | inactive
C[C@H](CO)N1C[C@H](C)[C@@H](CN(C)S(=O)(=O)c2ccc3ccccc3c2)OCc2cn(nn2)CCCC1=O | inactive
C[C@@H]1CN([C@@H](C)CO)C(=O)c2cccc(NC(=O)C3CC3)c2O[C@@H]1CN(C)S(=O)(=O)c1ccc(F)cc1 | inactive
C[C@@H]1CN([C@H](C)CO)C(=O)c2cc(NC(=O)Cc3ccccc3)ccc2O[C@@H](C)CCCCO[C@H]1CN(C)C(=O)Nc1cccc2ccccc12 | inactive
C[C@H]1CN([C@@H](C)CO)C(=O)c2cc(NC(=O)Nc3ccc4c(c3)OCO4)ccc2O[C@H]1CN(C)C(=O)Nc1cccc2ccccc12 | inactive
COc1ccc(S(=O)(=O)N(C)C[C@@H]2Oc3ccc(NC(=O)Cc4ccccc4)cc3C(=O)N([C@@H](C)CO)C[C@@H]2C)cc1 | inactive
C[C@@H]1CCCCO[C@H](CN(C)CC2CCCCC2)[C@H](C)CN([C@H](C)CO)C(=O)c2cc(NC(=O)CCC(F)(F)F)ccc2O1 | inactive
COc1ccc(CN(C)C[C@@H]2Oc3ccc(NC(=O)Nc4ccc(C(F)(F)F)cc4)cc3CC(=O)N([C@H](C)CO)C[C@H]2C)cc1 | inactive
COc1ccc(NC(=O)Nc2cccc3c2O[C@H](CN(C)Cc2ccc(Cl)c(Cl)c2)[C@@H](C)CN([C@@H](C)CO)C3=O)cc1 | active
C[C@@H]1CN([C@@H](C)CO)C(=O)Cc2cc(NC(=O)Nc3ccc4c(c3)OCO4)ccc2O[C@@H]1CN(C)Cc1ccc(C(F)(F)F)cc1 | inactive
NS(=O)(=O)c1ccccc1 | inactive

Reference: the antibiotic and cytotoxicity screens of Wong et al. (2023)
